From PubChem BioAssay (NCI)
The panel holds about 83,000 compounds, 20% with a hit somewhere; the sample as a whole holds those more often.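 Results are percent growth after 48 hours of single-concentration exposure. 100 means growth as in untreated cells, lower positive values show inhibition; negative values down to -100 show cell death.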 Unmarked numbers belong to inactive results. Activity calls are given as the source filed them. How the source made its calls: active means growth percent below 10; inactive means the rest.

Legend:
Experiment in all cases: NCI-60 one-dose screen, 48 h (100 = growth as untreated, 0 = no growth, -100 = all killed)
[1] = tested on: HCT-15 colon; conditions: 10 µM unless noted
[2] = tested on: HT29 colon; conditions: 10 µM unless noted
[3] = tested on: SNB-75 CNS; conditions: 10 µM unless noted
[4] = tested on: SNB-19 CNS; conditions: 10 µM unless noted
[5] = tested on: U251 CNS; conditions: 10 µM unless noted
[6] = tested on: PC-3 prostate; conditions: 10 µM unless noted
[7] = tested on: SK-MEL-5 melanoma; conditions: 10 µM unless noted
[8] = tested on: UACC-62 melanoma; conditions: 10 µM unless noted
[9] = tested on: LOX IMVI melanoma; conditions: 10 µM unless noted
[10] = tested on: SK-MEL-28 melanoma; conditions: 10 µM unless noted
[11] = tested on: SK-MEL-2 melanoma; conditions: 10 µM unless noted
[12] = tested on: EKVX NSCLC; conditions: 10 µM unless noted
[13] = tested on: SN12C renal; conditions: 10 µM unless noted
[14] = tested on: UO-31 renal; conditions: 10 µM unless noted
[15] = tested on: TK-10 renal; conditions: 10 µM unless noted
[16] = tested on: CAKI-1 renal; conditions: 10 µM
[17] = tested on: A498 renal; conditions: 10 µM unless noted
[18] = tested on: CCRF-CEM leukemia; conditions: 10 µM unless noted
[19] = tested on: MOLT-4 leukemia; conditions: 10 µM unless noted
[20] = tested on: ACHN renal; conditions: 10 µM unless noted

CC(CN(C)C)CN1c2ccccc2CCc2ccccc21 (configuration not stated)
growth [1]: 89.9% | growth [2]: 56.7% | growth [3]: 66.9% | growth [4]: 96.8% | growth [5]: 85.6% | growth [6]: 66.7% | growth [7]: 77.9% | growth [8]: 77.1% | growth [9]: 74.5% | growth [10]: 84.9% | growth [11]: 88.8% | growth [12]: 80.6% | growth [13]: 73.7% | growth [14]: 38.9% | growth [15]: 87.2% | growth [16]: 70.6% | growth [17]: 104% | growth [18]: 87.1% | growth [19]: 81.2%

Cc1ccc(N(CC2=NCCN2)c2cccc(O)c2)cc1
growth [1]: 102% | growth [2]: 107% | growth [3]: 84.9% | growth [4]: 103% | growth [5]: 88.8% | growth [6]: 92.1% | growth [7]: 99.2% | growth [8]: 105% | growth [9]: 95% | growth [10]: 108% | growth [11]: 107% | growth [12]: 90.2% | growth [13]: 94.6% | growth [14]: 79.7% | growth [15]: 102% | growth [16]: 90% | growth [17]: 93.8% | growth [18]: 98.5% | growth [19]: 97.7%

Cc1cc2c(cc1C)N(C(=O)CCl)CCN2C(=O)CCl
growth [1]: -64% (active) | growth [2]: -73% (active) | growth [3]: -94% (active) | growth [4]: 39.6% | growth [5]: -84.3% (active) | growth [6]: -70.2% (active) | growth [7]: -97.6% (active) | growth [8]: -43.1% (active) | growth [9]: -89.3% (active) | growth [10]: -49.5% (active) | growth [11]: -68.1% (active) | growth [12]: -23% (active) | growth [13]: -38.4% (active) | growth [14]: -81.5% (active) | growth [15]: -96.9% (active) | growth [20]: -81.6% (active) | growth [17]: 85% | growth [18]: -28.8% (active) | growth [19]: 1.2% (active)

CC[C@@]1(O)C(=O)OCc2c1cc1n(c2=O)Cc2c-1nc1ccccc1c2/C=N/OC(C)(C)C
growth [1]: 11.2% | growth [2]: -13.9% (active) | growth [3]: 0.198% (active) | growth [4]: 5.74% (active) | growth [5]: -37.4% (active) | growth [6]: 23.6% | growth [7]: -66.3% (active) | growth [8]: -58.6% (active) | growth [9]: -58.5% (active) | growth [10]: 14.3% | growth [11]: -17.8% (active) | growth [12]: 17% | growth [13]: 5.56% (active) | growth [14]: -64.8% (active) | growth [15]: 1.26% (active) | growth [17]: -70.2% (active) | growth [18]: 4.16% (active) | growth [19]: -10.6% (active)

CCc1cccc(C)c1NC(=O)c1sc2nc3c(cc2c1N)CCCCC3
growth [1]: 27.5% | growth [2]: 8.55% (active) | growth [3]: 6.57% (active) | growth [4]: 26.8% | growth [5]: 24.1% | growth [6]: 35.5% | growth [7]: 14.2% | growth [8]: 30.2% | growth [9]: 45.1% | growth [10]: 67.6% | growth [11]: 38.9% | growth [12]: 45.7% | growth [13]: 41.1% | growth [14]: 51% | growth [15]: 66.7% | growth [17]: 8.2% (active) | growth [18]: 16.6% | growth [19]: 26.7%

COc1cc(NS(C)(=O)=O)ccc1Cc1c2ccccc2nc2ccccc12
growth [1]: 18.3% | growth [2]: 8.23% (active) | growth [3]: 21.4% | growth [4]: 25.9% | growth [5]: 18.7% | growth [6]: 55.2% | growth [7]: 8.33% (active) | growth [8]: 26.1% | growth [9]: -26.2% (active) | growth [10]: 50.7% | growth [11]: 104% | growth [12]: 45.3% | growth [13]: -6.92% (active) | growth [14]: -5.05% (active) | growth [15]: 23.9% | growth [16]: -4.78% (active) | growth [17]: -8.76% (active) | growth [18]: 3.42% (active) | growth [19]: 4.35% (active)

OCCOCC(F)(F)F
growth [1]: 108% | growth [2]: 105% | growth [3]: 88.3% | growth [4]: 117% | growth [5]: 105% | growth [6]: 97.8% | growth [7]: 107% | growth [8]: 113% | growth [9]: 112% | growth [10]: 98.5% | growth [11]: 119% | growth [12]: 97.9% | growth [13]: 116% | growth [14]: 94.1% | growth [15]: 116% | growth [20]: 108% | growth [18]: -0.0215% (active)

CN(C)c1ccc(/C=N/n2c(-c3cc(F)c(Cl)cc3Cl)nn(CN3CCOCC3)c2=S)cc1
growth [1]: 103% | growth [2]: 110% | growth [3]: 97.7% | growth [4]: 99.4% | growth [5]: 89% | growth [6]: 103% | growth [7]: 92.3% | growth [8]: 94.8% | growth [9]: 96.1% | growth [10]: 108% | growth [11]: 104% | growth [12]: 107% | growth [13]: 103% | growth [14]: 69.1% | growth [15]: 107% | growth [20]: 98.6% | growth [17]: 77.9% | growth [18]: 92.4% | growth [19]: 88.8%

Nc1nc(-c2cc3c(cc2Cl)NC(=O)/C3=C/c2ccccc2)cs1
growth [1]: 35.5% | growth [2]: 35.8% | growth [3]: 64.8% | growth [4]: 59.7% | growth [5]: 40.3% | growth [6]: 46.4% | growth [7]: 24.7% | growth [8]: 43% | growth [9]: 3.66% (active) | growth [10]: 76.1% | growth [11]: 71.3% | growth [12]: 34.7% | growth [13]: 51.9% | growth [14]: 45.6% | growth [15]: 100% | growth [17]: 60% | growth [18]: 16.1% | growth [19]: 21.8%

CCCCNc1cc(C(=O)O)cc(S(N)(=O)=O)c1Oc1ccccc1
growth [1]: 108% | growth [2]: 112% | growth [3]: 90.4% | growth [4]: 106% | growth [5]: 99.8% | growth [6]: 95.7% | growth [7]: 95.3% | growth [8]: 101% | growth [9]: 93.5% | growth [10]: 109% | growth [11]: 106% | growth [12]: 106% | growth [13]: 97.1% | growth [14]: 85.4% | growth [15]: 104% | growth [16]: 89.3% | growth [17]: 89.1% | growth [18]: 105% | growth [19]: 110%

COc1ccc(C2=NN(C(=O)COc3ccc(Cl)cc3)C(O)(c3cc(F)c(Cl)cc3Cl)C2)cc1OC (configuration not stated)
growth [1]: 4.88% (active) | growth [2]: -75.9% (active) | growth [3]: 3.94% (active) | growth [4]: 62.7% | growth [5]: 55.5% | growth [6]: 32.1% | growth [7]: 65.4% | growth [8]: 52.5% | growth [9]: -35.6% (active) | growth [10]: -51.6% (active) | growth [11]: 68.3% | growth [12]: 61.6% | growth [13]: 19.8% | growth [14]: -86.6% (active) | growth [15]: 16% | growth [20]: 5.24% (active) | growth [17]: 141% | growth [18]: -62.1% (active) | growth [19]: -32% (active)

COC(=O)Nc1nc2ccc(Sc3ccccc3)cc2[nH]1
growth [1]: 13.8% | growth [2]: 4.14% (active) | growth [3]: 21.7% | growth [4]: 31.3% | growth [5]: 17% | growth [6]: 26.6% | growth [7]: 8.9% (active) | growth [8]: 35.9% | growth [9]: 19.3% | growth [10]: 48.9% | growth [11]: 53% | growth [12]: 57.1% | growth [13]: 44.6% | growth [14]: 34.6% | growth [15]: 65.6% | growth [16]: 39.1% | growth [17]: 13.9% | growth [18]: 10.7% | growth [19]: 14.6%

C=C1c2c(Cl)ccc(O)c2C(O)=C2C(=O)[C@]3(O)C(O)=C(C(N)=O)C(=O)[C@@H](N(C)C)[C@@H]3[C@@H](O)[C@H]12
growth [1]: 13.7% | growth [2]: 10.9% | growth [3]: 0.44% (active) | growth [4]: 20.9% | growth [5]: 4.36% (active) | growth [6]: -8.47% (active) | growth [7]: 20.4% | growth [8]: 7.11% (active) | growth [9]: 0.768% (active) | growth [10]: 25.8% | growth [11]: -10.9% (active) | growth [12]: 36.4% | growth [13]: 10.8% | growth [14]: 4.78% (active) | growth [15]: 7.64% (active) | growth [16]: 3.62% (active) | growth [17]: -10% (active) | growth [18]: 4.46% (active) | growth [19]: -11.5% (active)

CCCCCC/C=N/Nc1ccc([N+](=O)[O-])cn1
growth [1]: 102% | growth [2]: 81.5% | growth [3]: 105% | growth [4]: 108% | growth [5]: 110% | growth [6]: 93.2% | growth [7]: 113% | growth [8]: 102% | growth [9]: 83.2% | growth [10]: 109% | growth [11]: 89.6% | growth [12]: 101% | growth [13]: 110% | growth [14]: 84.6% | growth [15]: 94.8% | growth [17]: 103% | growth [18]: 100% | growth [19]: 103%

CC1CCc2cc(F)cc3c(=O)c(C(=O)O)cn1c23 (configuration not stated)
growth [1]: 105% | growth [2]: 116% | growth [3]: 109% | growth [4]: 93.1% | growth [5]: 101% | growth [6]: 96.6% | growth [7]: 102% | growth [8]: 92.8% | growth [9]: 69.1% | growth [10]: 120% | growth [11]: 125% | growth [12]: 91.4% | growth [13]: 98.2% | growth [14]: 78.5% | growth [15]: 103% | growth [16]: 81% | growth [17]: 88.1% | growth [18]: 109% | growth [19]: 97.3%

FC(F)(F)c1cn(CCN2CCOCC2)c2ncnc(Cl)c12
growth [1]: 14.9% | growth [2]: 72.7% | growth [3]: 78.1% | growth [4]: 22.5% | growth [5]: 71.2% | growth [6]: 28.1% | growth [7]: 42.5% | growth [8]: 53.2% | growth [9]: -63.9% (active) | growth [10]: 72.4% | growth [11]: 41.3% | growth [12]: 92.6% | growth [13]: 71.2% | growth [14]: -85.5% (active) | growth [15]: 113% | growth [17]: 105% | growth [18]: 12.3% | growth [19]: 40.4%
